From PubChem BioAssay
FBW7 act: FBW7 E3 ligase activators, primary screen, biochemical, AlphaScreen, human; AlphaScreen FBW7–phospho-cyclin E peptide binding, activator screen; normalized activity (activation), % at 26.1 µM; 0.13% of 650,000 active; AID 1259310, 2017; in the data active means normalized activity above about 1.9%;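 further: purified mutant Fbw7 with reduced substrate affinity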
GPR151 activ: activators of human GPR151, primary screen, cell-based, PathHunter beta-arrestin, luminescence; G-protein coupled receptor 151 (Homo sapiens), Q8TDV0; PathHunter beta-arrestin GPR151 cells; activation, % at 11.2 µM; 1% of 650,000 active; AID 1508602, 2020; in the data active means activation above about 4.9%
TEAD-YAP block: TEAD-YAP interaction inhibition, primary screen, TEAD-YAP interaction inhibitor project, luminescence, HEK-TIYL cells. 1.4% of 640,000 active. AID 1259422, 2018. TEAD-Gal4/YAP UAS-luciferase luminescence. inhibition, % at 9.12 µM; in the data active means inhibition above about 32%
MITF inh: MITF inhibitors, primary screen, biochemical, AlphaScreen, human | Microphthalmia-associated transcription factor (Homo sapiens), O75030 | AlphaScreen MITF homodimerization, bead proximity signal | inhibition, % at 2.6 µM | 0.91% of 650,000 active | AID 1259374, 2018; in the data active means inhibition above about 50%
Target sequence (O75030 whole entry, looked up): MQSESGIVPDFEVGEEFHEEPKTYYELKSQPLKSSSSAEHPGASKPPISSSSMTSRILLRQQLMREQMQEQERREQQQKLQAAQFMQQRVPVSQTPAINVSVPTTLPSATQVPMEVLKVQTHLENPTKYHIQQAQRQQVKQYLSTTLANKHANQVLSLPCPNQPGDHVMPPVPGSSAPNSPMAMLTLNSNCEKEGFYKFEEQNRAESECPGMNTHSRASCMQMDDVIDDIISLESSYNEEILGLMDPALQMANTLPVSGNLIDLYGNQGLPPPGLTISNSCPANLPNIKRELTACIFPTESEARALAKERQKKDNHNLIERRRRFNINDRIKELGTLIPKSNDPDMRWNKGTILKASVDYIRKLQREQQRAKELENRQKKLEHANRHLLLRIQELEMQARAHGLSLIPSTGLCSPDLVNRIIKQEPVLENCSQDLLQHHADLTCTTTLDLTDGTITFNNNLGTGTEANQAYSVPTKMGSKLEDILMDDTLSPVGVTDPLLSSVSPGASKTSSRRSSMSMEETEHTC
GPR151 conf act: GPR151 activators, triplicate retest, confirmation, cell-based, PathHunter beta-arrestin, luminescence | shares compounds with GPR151 activ | GPR151 PathHunter beta-arrestin cells, 90 min; % of EA-reagent control over plate median | activation, % at 11.2 µM | 6,700 tested, under 10 active;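 active means mean percent activation across replicates above the confirmation screen cutoff of 4.91%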
GPR119 ag: GPR119 activators in beta-arrestin cells, counter-screen for GPR151 activator project, cell-based, PathHunter beta-arrestin, luminescence, triplicate; shares compounds with GPR151 activ; 90 min; 0 = compound-well median, 100 = enzyme-acceptor control; activation, % at 11.2 µM; 0.3% of 6,700 active;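 active means mean percent activation in the counterscreen above 29.09%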;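 further: counterscreen on off-target GPR119 to flag nonselective hits from the GPR151 activator screen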
Each line names hits and unclear results; the compound was inactive in the other large screens (follow-up assays come after a bar, where shown); ! = not confirmed by another sample. This is a sample that favours compounds with a hit; in the whole collection about 3.4% have one here.

C=CCC(O)(CC=C)C(C)NC(=O)C1CC(Cc2cccc(Cl)c2)=NO1 (centres undefined)	GPR151 activ 11 | GPR151 conf act inactive | GPR119 ag inactive
CC(C(=O)Nc1nc2ccccc2s1)N1C(=O)c2ccccc2C1=O (centres undefined)	GPR151 activ 9.7 | GPR151 conf act inactive | GPR119 ag inactive
Cc1ccc2oc(-c3ccc(C(=O)Nc4ccc(NC(=O)C(C)(C)C)cc4)cc3)nc2c1	none
CCOC(=O)c1[nH]c(C)c(C(=O)NCc2cccs2)c1C	none
COc1ccc(C(CC(=O)O)NC(=O)c2ccc(C)cc2)cc1 (centres undefined)	none
COC(=O)CN1C(c2ccc(Cl)cc2)Nc2ccc(Br)cc2C1c1ccccc1 (centres undefined)	none
Cc1ccc(SCc2nc3ccccn3c2Br)cc1	none
Cc1nn(-c2ccccc2)c(Cl)c1C(=O)Nc1nnc(COc2ccccc2)s1	GPR151 activ 5.5 | GPR151 conf act inactive | GPR119 ag inactive
CCSC(=N)N	GPR151 activ 7.1! | GPR151 conf act inactive | GPR119 ag inactive
CC(C)c1ccccc1OCCCNC(C)(C)C	GPR151 activ 7.1 | GPR151 conf act inactive | GPR119 ag inactive
Cn1c(SCc2ccccc2)nnc1C1CCCN1C(=O)Nc1ccccc1 (centres undefined)	none
CCOC(=O)c1sc(N/C(=C/C(=O)c2ccccc2)C(=O)O)cc1C	GPR151 activ 9.0 | GPR151 conf act inactive | GPR119 ag inactive
Cc1c(Cl)cccc1NC(=O)CN1CCC(NC(=O)C2CCCCC2)CC1	GPR151 activ 8.4 | GPR151 conf act inactive | GPR119 ag inactive
CCCOc1ccc(/C(O)=C2\C(=O)C(=O)N(CCN3CCOCC3)C2c2ccccc2F)c(C)c1 (centres undefined)	none
CCc1cccc(CC)c1NC(=O)C1CC(=O)N(c2ccc(F)cc2)C1 (centres undefined)	none
CCOc1ccc(C(=O)Nc2ccc(Cl)c(NC(=O)c3ccccc3)c2)cc1[N+](=O)[O-]	none
CCNC(=O)NC(=O)Cn1c(=O)oc2ccccc21	none
O=C(O)c1cccc(COc2cccc(Cl)c2)c1	none
CC(=O)c1c(C)[nH]c(-c2csc(NC3CCCCC3)n2)c1C	none
CC1CCCCC12NC(=O)N(Cc1ccccc1Cl)C2=O (centres undefined)	none
O=C(COc1ccc(Cl)cc1Cl)Nc1cccc(NC(=O)c2ccco2)c1	GPR151 activ 11 | GPR151 conf act inactive | GPR119 ag inactive
NC(=O)c1cccn1Cc1ccccc1Cl	GPR151 activ 5.2 | GPR151 conf act inactive | GPR119 ag inactive
CCN1CCN(C(C)C(=O)Nc2ncc(C)s2)CC1 (centres undefined)	GPR151 activ 7.0 | GPR151 conf act inactive | GPR119 ag inactive
Cc1cccc(NC(=O)CCC2CCN(C(=O)Cc3ccsc3)CC2)c1	GPR151 activ 5.2 | GPR151 conf act inactive | GPR119 ag inactive
O=C(Nc1ccc(-c2nc3ccccc3o2)cc1)C1CCN(Cc2ccccn2)CC1	none
O=C(CN1C(=O)NC2(CCCC2)C1=O)Nc1ccc(S(=O)(=O)NCc2ccco2)cc1	none
C=CCn1c(COc2ccccc2C)n[nH]c1=S	none
CCOC(=O)c1nccn1Cc1ccccc1Cl	GPR151 activ 9.4 | GPR151 conf act inactive | GPR119 ag inactive
CCN1C(=O)/C(=C2\C=Cc3ccccc3N2CC)SC1=S	none
Cc1ccc(SCC(=O)Nc2cccc3ncccc23)cc1	GPR151 activ 6.0 | GPR151 conf act inactive | GPR119 ag inactive
COc1cccc(-n2c(CCN3C(=O)c4ccccc4C3=O)nc3ccccc3c2=O)c1	GPR151 activ 5.4 | GPR151 conf act inactive | GPR119 ag inactive
